One may read the inhibition as the drop in the measured response relative to a control, in per cent.

The values that follow come from PubChem BioAssay AID1852 (Sanford-Burnham Center for Chemical Genomics, 2009).

Out of some 2,500 compounds screened, about 1,100 (44%) were called active. So high a share suggests a set chosen from earlier hits. The list shows a part of the results. Unmarked numbers belong to inactive results.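 Rule for the calls: active = inhibition above 50% at 4 µM in the single-point screen; inactive = inhibition of 50% or less.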

This test can be described thus: blockers of TNF-a NF-kB luciferase induction – cell-based, HEK293T NF-kB-Luc, luminescence, selectivity assay for NOD1/NOD2 signaling inhibitor project, primary screen (AID 1852). As to conditions: TNF-a induced, 14 h, at 4 µM, active compounds read high.
Regarding `Cc1ccccc1NC(=O)COC(=O)c1ccc(S(C)(=O)=O)c([N+](=O)[O-])c1`, the inhibition is 13%.
The figure for `O=C(NC(=S)N1CCN(c2ccc(C(F)(F)F)cc2[N+](=O)[O-])CC1)c1cccs1` is 101% (active); for `O=C(C1CCC(CNS(=O)(=O)c2cccs2)CC1)N1CCN(c2ccc(Cl)cc2)CC1` (configuration not stated) it is 67.1% (active).
Regarding `Cc1ccc(S(=O)(=O)Nc2ccccc2/C=N/c2nc3ccccc3n2C)cc1`, the inhibition was 89.4% (active).
As for `O=C(Nc1sc2c(c1C(=O)O)CCCC2)c1ccc(Cl)cc1`, the inhibition was 29.8%.
Take `Cc1ccc(C2=NOC(=O)/C2=C\C=C\c2ccccc2)cc1`: the inhibition is 94.8% (active).
On to `S=C(Nc1ccc(Cl)c(Cl)c1)NC1CCCCC1`, for which the inhibition was 44.7%.
With `CC1CN(C(=O)/C=C/c2ccc([N+](=O)[O-])s2)CC(C)O1` (configuration not stated), the inhibition was 41%.
Regarding `Cc1cccc(CS(=O)(=O)c2ncc(Cl)c(C(=O)Nc3c(C)cccc3C)n2)c1`, the inhibition is 46.2%.
In the case of `O=C(N/N=C(\c1ccccc1)c1cccnc1)c1cccc(F)c1`, the inhibition was 102% (active).
For `COc1ccc(CCNC(=S)N2CCC(Cc3ccccc3)CC2)cc1OC`, the inhibition is 47.4%.
The figure for `COc1cc(F)ccc1CN1CCC(C(=O)Nc2ccc(Oc3ccccc3)nc2)CC1` is 57% (active); for `CS(=O)(=O)c1ccc2nc(NC(=O)c3cccc(NS(=O)(=O)c4ccc(F)c(F)c4)c3)sc2c1` it is -0.8%; for `CCCc1nnc(NC(=O)c2nc(S(=O)(=O)Cc3cccc(C)c3)ncc2Cl)s1` it is 61.3% (active).
Regarding `COc1ccc(NC(=O)COC(=O)/C=C/C(=O)OCC(=O)Nc2ccc(OC)c(Cl)c2)cc1Cl`, the inhibition is 17.7%.
Take `Cc1ccc(-c2nnc(Sc3nc4ccccc4o3)c3ccccc23)cc1`: the inhibition was -46.1%.
Turning to `Cc1cc(/C=N/Nc2ncnc(N)c2[N+](=O)[O-])c(C)n1-c1ccccc1`, the inhibition is 3.7%.
For the compound `CC1(C)CC(=O)C2=C(C1)Oc1nc3ccccc3cc1C2C(C#N)C#N` (configuration not stated), the inhibition is 29.6%.
Regarding `Cc1nn(-c2ccccc2)c(Cl)c1CN(C(=O)CCl)c1ccc(Cl)cc1`, the inhibition is 105% (active).
As for `O=C(Nc1ccc(N2CCCC2)c(Cl)c1)c1ccc([N+](=O)[O-])o1`, the inhibition is -26.1%.
`Cc1ccc2[nH]c3c(N4CCN(Cc5ccccc5)CC4)ncnc3c2c1`: the inhibition is 76.9% (active).
As to `Cn1cc(C(=O)CCl)c2ccccc21`, the inhibition is 77.1% (active).
Take `Oc1c(C(c2ccc(Cl)cc2)N2CCCC2)cc(Cl)c2cccnc12` (configuration not stated): the inhibition is 20%.
As for `CC(C)(C)CC(=O)Nc1ccc(S(=O)(=O)N2CCCC2)cc1`, the inhibition was 15.8%.
The figure for `O=C(CCl)N(c1ccccc1)c1c[nH]c2ccccc12` is 103% (active); for `CCOc1ccc(Nc2nc(N)c3ccccc3n2)cc1` it is -144%; for `CSC(=S)N/N=C(\C)c1ccc(Br)cc1` it is 11.8%.
Consider `COC(=O)c1scc(S(=O)(=O)C(C)C)c1N/N=C(\C#N)C(=O)c1ccc(Cl)cc1`, for which the inhibition was 27.4%.
On to `COc1ccc(NC(=O)/C(Cl)=C(/Cl)S(=O)(=O)Cc2ccccc2)cn1`, for which the inhibition is 92.3% (active).
As to `COc1ccc2ncn(-c3ccccc3)c2c1`, the inhibition is 53.8% (active).
Take `O=C(O)c1cccc(-c2ccc(/C=N/n3cnc4sc5c(c4c3=O)CCCC5)o2)c1`: the inhibition is -30.8%.
In the case of `COc1ccc(-c2cc(=O)oc3cc(OC(=O)C4CCCCC4)c(Cl)cc23)cc1`, the inhibition is 95.3% (active).
Consider `CC(/C=C1\SC(=S)N(c2ccc(C(=O)O)cc2)C1=O)=C\c1ccccc1`, for which the inhibition is 3.6%.
Take `Cc1ccc2cc(C)c(N3CCC(C)CC3)nc2c1`: the inhibition is 20.9%.
Take `CS(=O)(=O)Nc1ccccc1C(=O)Nc1cc(Cl)cc(Cl)c1`: the inhibition is 74.6% (active).
The figure for `COc1ccccc1NC(=O)CSc1nc2sc(C)c(C)c2c(=O)n1C` is 26.3%; for `Cc1c(CCC(=O)O)c(=O)oc2c(C)c(OCc3ccccc3Cl)ccc12` it is 17.1%; for `CCCNc1c(NS(=O)(=O)c2ccc3c(c2)CCCC3)c(=O)oc2ccccc12` it is -3.6%.
Take `CC1=C(C(=O)OCc2ccc3c(c2)OCO3)C(c2ccc(F)cc2)NC(=O)N1` (configuration not stated): the inhibition was 104% (active).
`COc1ccc2cc3c(N)nn(C(=O)c4cccc(F)c4)c3nc2c1`: the inhibition was 79.2% (active).
The figure for `CCc1cccc(NS(=O)(=O)c2csc(C(N)=O)c2)c1` is 23.5%; for `COc1ccccc1N1CCN(C(=O)C2CCCN(S(=O)(=O)c3ccc4c(c3)oc(=O)n4C)C2)CC1` (configuration not stated) it is 19.5%.
As to `O=C(CCS(=O)(=O)c1ccccc1)Nc1cccc(-c2nc3ccccc3s2)c1`, the inhibition is 59.9% (active).
In the case of `O=C(N/N=C/c1ccccn1)c1cc(-c2ccc(Br)cc2)nc2ccccc12`, the inhibition was 105% (active).
The figure for `O=C(Nc1ccc(N2CCN(C(=O)c3ccccc3F)CC2)cc1)c1cncc(Br)c1` is 72.9% (active).
As for `Cc1cccc(-n2ncc3c(N(C)C4CCCCC4)ncnc32)c1`, the inhibition is -64.4%.
`C/C(=N\NC(=O)c1ccc(Cl)cc1)c1ccccn1`: the inhibition was 103% (active).
The figure for `COc1cccc(/C=N/NC(=O)c2c(C)nc3ccc(Cl)cn23)c1O` is 46.8%.
Consider `O=C(Nc1cccc([N+](=O)[O-])c1)c1ccc2ccccc2c1O`, for which the inhibition is 32.8%.
Take `O=S(=O)(Nc1ccc(O)c2ccccc12)c1ccc(Br)cc1`: the inhibition was 101% (active).
For `CCOC(=O)C1CCCN(C(=O)c2ccc3c(=O)n(CCOC)c(=S)[nH]c3c2)C1` (configuration not stated), the inhibition was 21.6%.
With `NC(=S)n1[nH]c(-c2ccc([N+](=O)[O-])cc2)c(N=Nc2cccc(Cl)c2)c1=O`, the inhibition is 86.9% (active).
On to `Clc1c(Cl)c(Cl)c2n[nH]nc2c1Cl`, for which the inhibition was 26.8%.
On to `O=C(Cc1ccc(Cl)cc1Cl)Nc1ccncc1Cl`, for which the inhibition was 50% (active).
As for `CCOC(=O)C(=Cc1ccc(-n2cncn2)cc1)C(=O)OCC`, the inhibition was 27%.
The figure for `O=C(NCCc1ccccc1F)c1ccc2c(c1)OCCO2` is 80.8% (active).
On to `Cc1ccc(Cc2cnc(N3C(=N)SC(C)C3=O)s2)cc1` (configuration not stated), for which the inhibition was 103% (active).
In the case of `CCN(CC)C(=O)c1oc2ccc(S(=O)(=O)N3CC(C)CC(C)C3)cc2c1C` (configuration not stated), the inhibition was 31.2%.
With `O=C(Nc1ccccc1C(=O)Nc1nnc(C(F)(F)F)s1)c1ccccc1`, the inhibition was 51% (active).
As to `Nc1cc2ccncc2c2ccccc12`, the inhibition was 90.8% (active).
Regarding `COc1ccc(CCNc2ncnc3sc(C)cc23)cc1OC`, the inhibition is 58.6% (active).
With `COc1ccc(/C=c2/sc3nc(-c4ccccc4)c(-c4ccccc4)n3c2=O)cc1`, the inhibition is -25.7%.
On to `CCCCCCc1cc2cc(-c3nnc(-c4ccccc4OC)o3)c(=O)oc2cc1O`, for which the inhibition is -7.1%.
Regarding `CCOc1ccc(CCNC(=O)c2ccc3c(=O)[nH]c4c(C(=O)NC(C)C)sc(=S)n4c3c2)cc1`, the inhibition was 50.9% (active).
On to `CC(C)(C)OC(=O)NCCc1nnc(S(=O)(=O)Cc2ccc(Cl)cc2Cl)o1`, for which the inhibition is 45.3%.
On to `COc1ccc(-c2cc(=O)oc3cc(OCC(=O)Nc4ccc(CCO)cc4)ccc23)cc1`, for which the inhibition was 38.3%.
For `Cc1cc(=O)n(C)c(=O)n1CCCCOc1ccc([N+](=O)[O-])cc1`, the inhibition is 24.7%.
`COc1ccc(C(=O)CN2C(=O)c3ccccc3S2(=O)=O)cc1`: the inhibition is 92.1% (active).
The figure for `Cc1nc([N+](=O)[O-])c(Sc2nc3ccc([N+](=O)[O-])cc3[nH]2)n1Cc1ccccc1` is 38%; for `Cc1noc(C)c1S(=O)(=O)N1CCCC(C(=O)NCc2ccccc2Cl)C1` (configuration not stated) it is 21.1%; for `O=c1c2ccccc2nc(/C=C/c2ccc([N+](=O)[O-])o2)n1CCCO` it is 98.8% (active).
In the case of `COc1ccccc1N1CCN(c2ncc(C(=O)N3CCN(c4cccc(Cl)c4)CC3)c3ccccc23)CC1`, the inhibition is 21.9%.
As to `Cc1sc2nc(SCc3ccc(C(=O)O)cc3)n(Cc3ccco3)c(=O)c2c1C`, the inhibition was 74.6% (active).
`Cc1[nH]c(=O)c(C(=O)/C=C/c2ccccc2F)c2c1CCCC2`: the inhibition was 97.7% (active).
The figure for `O=S(=O)(c1ccc(N=C2NN=C(c3cc(F)ccc3F)CS2)cc1)N1CCOCC1` is 77.4% (active); for `Cc1cccc(/C=N/NC(=O)c2cccc([N+](=O)[O-])c2)n1` it is 97.4% (active); for `Brc1ccccc1OCCCCn1cnc2ccccc21` it is -10.4%.
With `COc1ccc(-c2csc3ncnc(NCCCO)c23)cc1`, the inhibition was 60.7% (active).
On to `Cc1cccc(N(Cc2cc(=O)[nH]c3ccccc23)C(=O)CCl)c1`, for which the inhibition was 78.4% (active).
The figure for `Cc1ccc(CS(=O)(=O)c2ccc(C(=O)N3CCN(c4ccccn4)CC3)cc2[N+](=O)[O-])cc1` is 53% (active).
As to `Cn1c(Sc2ccc(Br)cc2)c(C=O)c2ccccc21`, the inhibition was 48.7%.
The figure for `COc1ccc(-n2c(C)c([N+](=O)[O-])c3ccc(O)c(CN4CCCCC4)c32)cc1` is 28.8%; for `COc1cccc(C(C)NC(=O)Nc2ccccc2Cl)c1` (configuration not stated) it is 37.3%.
For the compound `C/C(=N\NC(=O)c1ccc(Cl)c(Cl)c1)c1ccc(Br)s1`, the inhibition was 40.4%.
As to `CCc1ccc(CN(C)C(=O)CCc2nc3ccccc3n(-c3ccc(OC)cc3)c2=O)cc1`, the inhibition was 41.1%.
On to `O=[N+]([O-])c1ccc(O)c(Nc2ncnc3ccc(Br)cc23)c1`, for which the inhibition is 14.6%.
In the case of `CN(Cc1ccccc1)C(=S)NC(=O)c1ccc(-c2ccccc2)cc1`, the inhibition is 105% (active).
As for `CC1Cc2ccccc2N1C(=S)NC(=O)c1cccc(Br)c1` (configuration not stated), the inhibition was 103% (active).
With `O=C(Oc1c(-c2ccccc2)c(=O)n2c3c(cccc13)CC2)c1ccccc1`, the inhibition was 75.1% (active).
With `COc1ccc(S(=O)(=O)NC(C)C(=O)Nc2cccc([N+](=O)[O-])c2)cc1` (configuration not stated), the inhibition is 36.7%.
As to `O=C1C=C(Nc2ccccc2O)c2ccccc2C1=O`, the inhibition was 38.6%.
On to `CCN(CC)S(=O)(=O)c1cccc(NC(=O)c2ccc(Br)cc2)c1`, for which the inhibition is 27.5%.
